About 7,900 targets were measured; listed, in parts, are those with a hit and a random draw of the rest. About 0.6% of all pairs of compound and target were hits.
Assays:
Assay in all cases: log2 fold change, soluble protein after heating vs DMSO (PISA); higher = thermal stabilisation; K562 cells, 10 uM, 30 min; active = over 0.2 and 3.5 SD of the protein, either way, in both replicates (recomputed)
[1] = compound: COC1=CC=C(C=C1)CN2C=CC3=C2C=C(C=C3)C(=O)NO
Method in brief: (§1)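 K562 cells (2×10^6 cells/mL) were treated with 10 μM compound for 30 min, and aliquots were heated for 3 min over 48°C-58°C. Pooled aliquots were extracted in PBS with 0.5% NP-40 at 4°C, and the supernatant after 21,000xg for 90 min was measured by TMTpro 16plex LC-MS/MS with channel sums equalised. Reported thermal stability, relative to control samples and from duplicates, is a log2 fold change.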

filanesib = compound: CON(C)C(=O)N1N=C(c2cc(F)ccc2F)S[C@@]1(CCCN)c1ccccc1 [filanesib]
Method in brief: as §1

zotarolimus = compound: CO[C@H]1C[C@@H]2CC[C@@H](C)[C@@](O)(O2)C(=O)C(=O)N2CCCC[C@H]2C(=O)O[C@H]([C@H](C)C[C@@H]2CC[C@H](n3cnnn3)[C@H](OC)C2)CC(=O)[C@H](C)/C=C(\C)[C@@H](O)[C@@H](OC)C(=O)[C@H](C)C[C@H](C)/C=C/C=C/C=C/1C [zotarolimus]
Method in brief: as §1

idasanutlin = compound: COc1cc(C(=O)O)ccc1NC(=O)[C@@H]1N[C@@H](CC(C)(C)C)[C@](C#N)(c2ccc(Cl)cc2F)[C@H]1c1cccc(Cl)c1F [idasanutlin]
Method in brief: as §1

alisertib = compound: COc1cc(Nc2ncc3c(n2)-c2ccc(Cl)cc2C(c2c(F)cccc2OC)=NC3)ccc1C(=O)O [alisertib]
Method in brief: as §1

[2] = compound: COc1cc2nc(-c3cc(F)ccc3O)nc(N[C@@H]3CNC[C@H]3C(C)(C)O)c2cc1OC
Method in brief: as §1

gefitinib = compound: COc1cc2ncnc(Nc3ccc(F)c(Cl)c3)c2cc1OCCCN1CCOCC1 [gefitinib]
Method in brief: as §1

[3] = compound: COc1cccc2cc(-c3nc([C@H]4CC[C@H](C(=O)O)CC4)n4ncnc(N)c34)[nH]c12
Method in brief: as §1

lapatinib = compound: CS(=O)(=O)CCNCc1ccc(-c2ccc3ncnc(Nc4ccc(OCc5cccc(F)c5)c(Cl)c4)c3c2)o1 [lapatinib]
Method in brief: as §1

pictilisib = compound: CS(=O)(=O)N1CCN(Cc2cc3nc(-c4cccc5[nH]ncc45)nc(N4CCOCC4)c3s2)CC1 [pictilisib]
Method in brief: as §1

Measured: log2 fold change

AP2B1 isoform 2 (UniProt P63010)
Sequence of UniProt P63010 (P63010 whole entry, looked up): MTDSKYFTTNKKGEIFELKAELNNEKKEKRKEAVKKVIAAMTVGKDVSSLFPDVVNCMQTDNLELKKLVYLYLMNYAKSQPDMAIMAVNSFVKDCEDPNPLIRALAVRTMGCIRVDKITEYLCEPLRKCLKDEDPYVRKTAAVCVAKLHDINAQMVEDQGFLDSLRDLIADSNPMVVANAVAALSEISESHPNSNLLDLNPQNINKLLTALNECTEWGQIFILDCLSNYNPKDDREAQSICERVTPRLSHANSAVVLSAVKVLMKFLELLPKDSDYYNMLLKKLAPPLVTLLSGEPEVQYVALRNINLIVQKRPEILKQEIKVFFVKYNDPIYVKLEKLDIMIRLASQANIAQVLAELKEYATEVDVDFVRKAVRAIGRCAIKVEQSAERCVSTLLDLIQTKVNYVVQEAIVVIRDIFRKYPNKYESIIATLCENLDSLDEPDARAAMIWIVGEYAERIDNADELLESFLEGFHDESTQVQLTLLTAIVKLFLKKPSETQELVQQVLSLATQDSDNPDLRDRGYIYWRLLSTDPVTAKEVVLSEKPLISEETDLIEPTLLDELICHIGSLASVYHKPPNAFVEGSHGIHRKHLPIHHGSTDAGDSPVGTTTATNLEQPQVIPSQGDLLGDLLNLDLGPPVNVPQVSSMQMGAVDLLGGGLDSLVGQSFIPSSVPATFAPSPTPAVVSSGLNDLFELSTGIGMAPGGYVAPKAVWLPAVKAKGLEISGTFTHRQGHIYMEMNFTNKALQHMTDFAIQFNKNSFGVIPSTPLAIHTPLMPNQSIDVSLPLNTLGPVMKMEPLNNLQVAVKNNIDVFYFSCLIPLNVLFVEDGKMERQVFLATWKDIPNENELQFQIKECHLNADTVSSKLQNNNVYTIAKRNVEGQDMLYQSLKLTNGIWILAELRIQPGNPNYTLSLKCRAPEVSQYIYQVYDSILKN
inactive: [1] 0.08 | filanesib 0.022 | zotarolimus 0.036 | idasanutlin -0.019 | alisertib -0.062 | [2] 0.012 | gefitinib 0.01 | [3] 0.01 | lapatinib 0.049 | pictilisib 0.015

B4GALNT1 (UniProt Q00973)
Sequence of UniProt Q00973 (Q00973 whole entry, looked up): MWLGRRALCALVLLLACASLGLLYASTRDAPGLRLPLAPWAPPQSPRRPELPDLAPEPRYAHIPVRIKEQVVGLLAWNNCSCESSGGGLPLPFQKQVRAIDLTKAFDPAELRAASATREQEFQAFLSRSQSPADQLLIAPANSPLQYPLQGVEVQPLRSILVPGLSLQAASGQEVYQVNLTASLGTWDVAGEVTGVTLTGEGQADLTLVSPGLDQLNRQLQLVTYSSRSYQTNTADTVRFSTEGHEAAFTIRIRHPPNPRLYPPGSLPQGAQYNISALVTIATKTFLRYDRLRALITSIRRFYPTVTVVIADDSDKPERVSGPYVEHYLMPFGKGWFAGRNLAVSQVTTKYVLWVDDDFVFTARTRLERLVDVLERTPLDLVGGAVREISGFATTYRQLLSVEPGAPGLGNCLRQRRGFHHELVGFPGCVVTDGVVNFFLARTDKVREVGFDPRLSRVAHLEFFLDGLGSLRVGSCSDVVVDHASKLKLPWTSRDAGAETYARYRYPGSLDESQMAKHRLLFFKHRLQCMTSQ
inactive: [1] 0.023 | filanesib 0.092 | zotarolimus 0.081 | idasanutlin 0.093 | alisertib -0.063 | [2] -0.045 | gefitinib 0.119 | [3] 0.112 | lapatinib 0.097 | pictilisib -0.045

ATP6V0A2 (UniProt Q9Y487)
inactive: [1] -0.029 | filanesib -0.083 | zotarolimus 0.011 | idasanutlin 0.004 | alisertib -0.082 | [2] -0.07 | gefitinib -0.058 | [3] -0.056 | lapatinib 0.016 | pictilisib -0.071

ATP5IF1 (UniProt Q9UII2)
Sequence of UniProt Q9UII2 (Q9UII2 whole entry, looked up): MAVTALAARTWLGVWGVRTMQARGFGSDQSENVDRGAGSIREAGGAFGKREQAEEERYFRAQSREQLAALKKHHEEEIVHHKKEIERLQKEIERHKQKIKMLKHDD
inactive: [1] -0.02 | filanesib -0.067 | zotarolimus 0.004 | idasanutlin 0.093 | alisertib -0.062 | [2] 0.024 | gefitinib 0.013 | [3] 0.03 | lapatinib -0.043 | pictilisib -0.016

BST2 (UniProt Q10589)
inactive: [1] -0.064 | filanesib -0.05 | zotarolimus 0.041 | idasanutlin -0.044 | alisertib -0.059 | [2] -0.028 | gefitinib -0.022 | [3] 0.007 | lapatinib 0.038 | pictilisib 0.036

ADD3 (UniProt Q9UEY8)
inactive: [1] 0.018 | filanesib 0.059 | zotarolimus -0.074 | idasanutlin 0.02 | alisertib -0.063 | [2] 0.057 | gefitinib 0.021 | [3] 0.063 | lapatinib -0.006 | pictilisib 0.075

ATP6V1F isoform 2 (UniProt Q16864)
inactive: [1] 0.126 | filanesib 0.162 | zotarolimus 0.036 | idasanutlin 0.095 | alisertib -0.158 | [2] -0.151 | gefitinib 0.019 | [3] 0.021 | lapatinib -0.112 | pictilisib -0.054

ACO2 (UniProt Q99798)
Sequence of UniProt Q99798 (Q99798 whole entry, looked up): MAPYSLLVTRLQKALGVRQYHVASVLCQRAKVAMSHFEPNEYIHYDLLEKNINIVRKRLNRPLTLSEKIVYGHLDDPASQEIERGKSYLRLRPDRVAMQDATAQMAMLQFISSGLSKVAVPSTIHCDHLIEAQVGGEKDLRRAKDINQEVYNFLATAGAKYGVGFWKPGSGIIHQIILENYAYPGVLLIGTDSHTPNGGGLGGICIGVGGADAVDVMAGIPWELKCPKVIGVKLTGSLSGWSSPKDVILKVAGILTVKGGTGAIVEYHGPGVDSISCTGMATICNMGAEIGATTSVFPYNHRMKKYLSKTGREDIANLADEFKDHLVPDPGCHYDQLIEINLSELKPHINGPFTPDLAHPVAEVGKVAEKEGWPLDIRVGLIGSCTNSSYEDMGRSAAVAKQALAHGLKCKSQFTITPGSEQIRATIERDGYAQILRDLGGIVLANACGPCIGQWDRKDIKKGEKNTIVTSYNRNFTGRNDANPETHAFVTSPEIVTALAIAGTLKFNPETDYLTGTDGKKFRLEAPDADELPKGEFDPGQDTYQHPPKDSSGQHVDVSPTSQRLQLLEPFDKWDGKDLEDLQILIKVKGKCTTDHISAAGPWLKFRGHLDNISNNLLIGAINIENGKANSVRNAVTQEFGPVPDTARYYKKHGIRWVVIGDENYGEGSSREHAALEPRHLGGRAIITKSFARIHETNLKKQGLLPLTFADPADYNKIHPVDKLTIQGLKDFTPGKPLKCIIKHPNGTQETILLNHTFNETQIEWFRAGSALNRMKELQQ
inactive: [1] -0.101 | filanesib -0.081 | zotarolimus 0.015 | idasanutlin -0.086 | alisertib -0.016 | [2] 0.036 | gefitinib 0.008 | [3] 0.071 | lapatinib -0.018 | pictilisib 0.041

BCAP29 isoform 2 (UniProt Q9UHQ4)
Sequence of UniProt Q9UHQ4 (Q9UHQ4 whole entry, looked up): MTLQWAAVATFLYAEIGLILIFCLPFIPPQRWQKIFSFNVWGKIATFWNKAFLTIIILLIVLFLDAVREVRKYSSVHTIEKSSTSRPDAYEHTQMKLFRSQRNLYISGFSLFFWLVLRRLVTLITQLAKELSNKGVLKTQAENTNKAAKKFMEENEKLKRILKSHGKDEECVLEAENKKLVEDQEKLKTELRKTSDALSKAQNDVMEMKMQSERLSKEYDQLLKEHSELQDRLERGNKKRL
inactive: [1] -0.033 | filanesib -0.047 | zotarolimus -0.022 | idasanutlin 0.027 | alisertib -0.023 | [2] -0.1 | gefitinib 0.035 | [3] 0.035 | lapatinib -0.009 | pictilisib -0.027

APH1A (UniProt Q96BI3)
Sequence of UniProt Q96BI3 (Q96BI3 whole entry, looked up): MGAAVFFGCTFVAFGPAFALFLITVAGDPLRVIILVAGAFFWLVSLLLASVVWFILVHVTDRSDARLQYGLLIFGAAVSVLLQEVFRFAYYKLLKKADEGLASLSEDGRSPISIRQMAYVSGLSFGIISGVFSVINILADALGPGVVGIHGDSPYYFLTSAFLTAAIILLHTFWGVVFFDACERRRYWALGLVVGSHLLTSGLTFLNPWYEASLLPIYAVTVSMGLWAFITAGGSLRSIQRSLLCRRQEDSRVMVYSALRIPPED
inactive: [1] 0.101 | filanesib -0.039 | zotarolimus -0.062 | idasanutlin 0.005 | alisertib -0.228 | [2] -0.236 | gefitinib 0.043 | [3] 0.059 | lapatinib 0.091 | pictilisib 0.013

BTAF1 (UniProt O14981)
inactive: [1] 0.018 | filanesib -0.006 | zotarolimus -0.004 | idasanutlin -0.095 | alisertib 0.175 | [2] 0.093 | gefitinib -0.045 | [3] -0.028 | lapatinib -0.01 | pictilisib -0.032

ALKBH5 (UniProt Q6P6C2)
inactive: [1] 0.124 | filanesib 0.001 | zotarolimus -0.067 | idasanutlin 0.016 | alisertib -0.12 | [2] 0.044 | gefitinib 0.023 | [3] -0.138 | lapatinib -0.008 | pictilisib 0.094

ALDH9A1 isoform 3 (UniProt P49189)
Sequence of UniProt P49189 (P49189 whole entry, looked up): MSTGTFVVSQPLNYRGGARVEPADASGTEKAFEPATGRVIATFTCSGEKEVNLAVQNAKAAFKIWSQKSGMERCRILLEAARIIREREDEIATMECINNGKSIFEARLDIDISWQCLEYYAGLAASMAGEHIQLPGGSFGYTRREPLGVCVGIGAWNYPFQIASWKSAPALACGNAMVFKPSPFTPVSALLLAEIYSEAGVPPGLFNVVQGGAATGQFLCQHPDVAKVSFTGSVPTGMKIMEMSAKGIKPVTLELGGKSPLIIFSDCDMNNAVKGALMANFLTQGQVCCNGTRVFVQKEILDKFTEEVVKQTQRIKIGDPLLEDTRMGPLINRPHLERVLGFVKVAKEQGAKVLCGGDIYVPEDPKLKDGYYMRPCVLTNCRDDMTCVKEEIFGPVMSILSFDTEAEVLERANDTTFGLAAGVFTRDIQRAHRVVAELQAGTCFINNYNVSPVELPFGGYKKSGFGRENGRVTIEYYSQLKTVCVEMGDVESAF
inactive: [1] -0.006 | filanesib -0.04 | zotarolimus 0.001 | idasanutlin -0.006 | alisertib 0.017 | [2] -0.01 | gefitinib -0.028 | [3] 0.041 | lapatinib -0.007 | pictilisib -0.002

BCCIP (UniProt Q9P287)
inactive: [1] -0.022 | filanesib 0.06 | zotarolimus 0.031 | idasanutlin -0.048 | alisertib -0.086 | [2] 0.033 | gefitinib 0.036 | [3] -0.024 | lapatinib 0.01 | pictilisib -0.024

BAD (UniProt Q92934)
Sequence of UniProt Q92934 (Q92934 whole entry, looked up): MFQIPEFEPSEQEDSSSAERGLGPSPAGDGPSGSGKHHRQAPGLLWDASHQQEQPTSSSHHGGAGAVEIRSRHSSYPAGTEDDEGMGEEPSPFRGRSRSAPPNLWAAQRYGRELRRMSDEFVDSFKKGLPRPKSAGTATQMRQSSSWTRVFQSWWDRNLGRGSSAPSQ
inactive: [1] -0.103 | filanesib 0.124 | zotarolimus -0.073 | idasanutlin -0.049 | alisertib 0.103 | [2] -0.016 | gefitinib 0.115 | [3] 0.068 | lapatinib -0.037 | pictilisib 0.022

ATP1A1 (UniProt P05023)
inactive: [1] 0.09 | filanesib 0.013 | zotarolimus 0.002 | idasanutlin 0.004 | alisertib -0.092 | [2] 0.032 | gefitinib 0.03 | [3] 0.054 | lapatinib -0.019 | pictilisib -0.023

BECN1 (UniProt Q14457)
inactive: [1] 0.094 | filanesib -0.005 | zotarolimus -0.142 | idasanutlin -0.159 | alisertib -0.081 | [2] 0.117 | gefitinib 0 | [3] -0.045 | lapatinib 0.008 | pictilisib 0.086

ARL3 (UniProt P36405)
inactive: [1] 0 | filanesib -0.017 | zotarolimus -0.006 | idasanutlin -0.062 | alisertib -0.076 | [2] -0.007 | gefitinib -0.018 | [3] 0.047 | lapatinib -0.03 | pictilisib 0.031

ALDH6A1 (UniProt Q02252)
Sequence of UniProt Q02252 (Q02252 whole entry, looked up): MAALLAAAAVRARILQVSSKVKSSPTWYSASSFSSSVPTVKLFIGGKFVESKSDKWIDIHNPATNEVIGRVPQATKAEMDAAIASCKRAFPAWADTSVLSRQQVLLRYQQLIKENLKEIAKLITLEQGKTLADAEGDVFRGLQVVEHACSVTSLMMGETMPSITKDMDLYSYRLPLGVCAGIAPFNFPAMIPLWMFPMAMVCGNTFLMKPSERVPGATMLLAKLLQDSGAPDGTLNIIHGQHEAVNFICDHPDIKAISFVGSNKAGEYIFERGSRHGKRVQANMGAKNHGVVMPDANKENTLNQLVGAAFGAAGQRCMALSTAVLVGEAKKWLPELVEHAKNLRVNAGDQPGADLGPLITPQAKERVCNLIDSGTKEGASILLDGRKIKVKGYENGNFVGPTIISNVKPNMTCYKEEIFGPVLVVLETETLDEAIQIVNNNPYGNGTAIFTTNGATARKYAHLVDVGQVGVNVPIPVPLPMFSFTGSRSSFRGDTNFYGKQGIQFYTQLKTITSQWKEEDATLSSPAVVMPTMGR
inactive: [1] -0.128 | filanesib -0.025 | zotarolimus 0.024 | idasanutlin -0.032 | alisertib -0.09 | [2] 0.029 | gefitinib 0.04 | [3] 0.066 | lapatinib 0.02 | pictilisib 0.063

ANP32E (UniProt Q9BTT0)
inactive: [1] 0.027 | filanesib 0.011 | zotarolimus 0.066 | idasanutlin 0.061 | alisertib 0.045 | [2] -0.039 | gefitinib 0.021 | [3] -0.027 | lapatinib -0.011 | pictilisib 0.06

AKT2 (UniProt P31751)
inactive: [1] 0.008 | filanesib -0.056 | zotarolimus -0.01 | idasanutlin -0.121 | alisertib -0.041 | [2] 0.008 | gefitinib -0.012 | [3] -0.231 | lapatinib 0.04 | pictilisib 0.044

ACADM isoform 2 (UniProt P11310)
Sequence of UniProt P11310 (P11310 whole entry, looked up): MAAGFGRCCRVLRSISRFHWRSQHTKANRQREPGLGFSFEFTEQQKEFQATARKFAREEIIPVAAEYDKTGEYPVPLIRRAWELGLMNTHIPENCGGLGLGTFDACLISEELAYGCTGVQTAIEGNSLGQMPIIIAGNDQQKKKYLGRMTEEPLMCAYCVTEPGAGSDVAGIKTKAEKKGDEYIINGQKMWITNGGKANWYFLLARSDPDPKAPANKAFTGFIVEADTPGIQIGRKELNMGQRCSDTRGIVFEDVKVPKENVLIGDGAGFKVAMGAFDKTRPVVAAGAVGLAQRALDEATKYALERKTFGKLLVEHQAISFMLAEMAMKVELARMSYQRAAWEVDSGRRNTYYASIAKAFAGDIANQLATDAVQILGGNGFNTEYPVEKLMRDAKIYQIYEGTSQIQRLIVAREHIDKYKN
inactive: [1] 0.039 | filanesib -0.036 | zotarolimus 0.014 | idasanutlin -0.039 | alisertib -0.055 | [2] 0.039 | gefitinib 0.017 | [3] 0.046 | lapatinib 0.001 | pictilisib 0.029

ADPRHL2 (UniProt Q9NX46)
active: [2] 0.245
inactive: [1] 0.111 | filanesib -0.08 | zotarolimus 0.022 | idasanutlin -0.06 | alisertib 0.009 | gefitinib -0.028 | [3] 0.012 | lapatinib 0.03 | pictilisib 0.078

ARL1 (UniProt P40616)
inactive: [1] -0.007 | filanesib -0.155 | zotarolimus 0.03 | alisertib -0.124 | [2] -0.042 | gefitinib 0.047 | [3] 0.042 | lapatinib 0.117 | pictilisib -0.135
active: idasanutlin -0.254

ARPP19 (UniProt P56211)
Sequence of UniProt P56211 (P56211 whole entry, looked up): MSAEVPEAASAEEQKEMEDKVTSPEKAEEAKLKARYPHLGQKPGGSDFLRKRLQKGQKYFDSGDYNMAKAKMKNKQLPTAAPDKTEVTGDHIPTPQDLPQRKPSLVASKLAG
inactive: filanesib 0.033 | zotarolimus -0.016 | idasanutlin 0.002 | alisertib -0.061 | [2] -0.184 | gefitinib -0.007 | [3] 0.075 | lapatinib -0.01 | pictilisib -0.073
active: [1] 0.294

ABCC5 (UniProt O15440)
inactive: [1] -0.026 | filanesib 0.001 | zotarolimus -0.02 | idasanutlin 0.017 | alisertib -0.026 | [2] 0.053 | gefitinib 0.089 | [3] -0.05 | lapatinib 0 | pictilisib -0.037

ANXA5 (UniProt P08758)
Sequence of UniProt P08758 (P08758 whole entry, looked up): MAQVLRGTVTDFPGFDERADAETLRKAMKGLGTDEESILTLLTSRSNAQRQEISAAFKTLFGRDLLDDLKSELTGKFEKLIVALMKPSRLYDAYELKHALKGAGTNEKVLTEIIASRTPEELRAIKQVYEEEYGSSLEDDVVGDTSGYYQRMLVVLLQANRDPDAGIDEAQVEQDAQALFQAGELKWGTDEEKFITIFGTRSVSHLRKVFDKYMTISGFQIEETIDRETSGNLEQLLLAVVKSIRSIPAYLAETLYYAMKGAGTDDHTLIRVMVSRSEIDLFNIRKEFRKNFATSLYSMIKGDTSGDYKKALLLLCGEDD
inactive: [1] 0.033 | filanesib -0.033 | zotarolimus 0.049 | idasanutlin -0.013 | alisertib -0.006 | [2] 0.009 | gefitinib 0.05 | [3] -0.032 | lapatinib 0.015 | pictilisib -0.021
